Screening data: PubChem BioAssay, National Center for Advancing Translational Sciences (NCATS)
Sampled rows, rich in hits. Any-hit rate of the full collection: about 3.2%.
Lassa entry inh – Lassa virus entry inhibition | Lassa virus pseudotype entry inhibition, cell reporter | Potency, µM (top dose mostly 37.9 µM), without a hit: at the highest dose activity change, negative = inhibition, actives largely listed as inhibitors | actives 1.2% (n = 300,000) | AID 540256; calls by dose curve; tested in HEK293 cells; also: nearly all actives have a fitted effect of over 50% in size
Vaccinia Venus – vaccinia inhibition (Venus reporter); Vaccinia virus Venus reporter expression, fluorescence; actives 0.46% (n = 330,000); Potency, µM (highest dose often 36.5 µM), for inactives: top-dose activity change, negative = inhibition, most hits filed as inhibitors; calls by dose curve; tested in A549 cells; also: nearly all actives have a fitted effect of over 30% in size
MARV entry inh – inhibitors of Marburg virus binding or cell entry; actives 1.8% (n = 300,000); Marburg virus pseudotyped entry inhibition, cell reporter; Potency, µM (top dose mostly 37.8 µM), for inactives: top-dose activity change, negative = inhibition, usual class: inhibitors; calls by dose curve; tested in HEK293 cells
FMDV antiviral – foot and mouth disease virus antiviral activity; FMDV antiviral cell-based qHTS; Potency, µM (titrated, usually from 57.9 µM), for inactives: at the top dose activity change, negative = inhibition, actives largely listed as inhibitors; actives 1.2% (n = 410,000); calls by dose curve; tested in HEK293T cells; also: read-out not given here; nearly all actives have a fitted effect of over 45% in size
Vaccinia mCherry – vaccinia inhibition (mCherry reporter); Potency, µM (titrated, usually from 36.5 µM), without a hit: at the top dose activity change, negative = inhibition, usual class: inhibitors; actives 0.63% (n = 310,000); Vaccinia virus mCherry reporter infection, fluorescence; calls by dose curve; tested in A549 cells; also: nearly all actives have a fitted effect of over 35% in size
An asterisk follows results filed as active; i = inactive; ? = inconclusive; / = not tested or not shown; ! = not confirmed by another sample; [ ] = dose if it differs, or a comment. % is scaled to controls: 0 for no effect and ±100 for the full control effect; potency is read from the fitted curve at half-maximal effect.

SMILES | Lassa entry inh | Vaccinia Venus | MARV entry inh | FMDV antiviral | Vaccinia mCherry
C/C(=N\NC(=S)Nc1ccc(F)cc1)c1ccc2c(c1)OCCO2 | ? | ? | 1µM* | -9.7% | -23.6%
CC(C)CN=Cc1c(O)c([N+](=O)[O-])cc2oc3c(c12)CCCC3 | -16.1% | -17.0% | ? | 31.6µM* | i
O=C(C1CCC(Cn2c(=O)c3sccc3n(Cc3cccc(F)c3)c2=O)CC1)N1CCOCC1 (stereo not given) | -17.3%[46.1 µM] | -4.5% | / | -12.0% | -7.6%
Cc1cccc(C(=O)NC(=S)NCc2ccccc2)c1 | 17.8µM* | -12.0% | 14.4% | 29.9% | i
Cc1ccc([C@H]2C[C@H](O)[C@@H](n3cc(-c4ccc(F)cc4)nn3)CN2CC2CCCCC2)cc1 | 28.1µM* | -21.8% | / | -5.9% | i
CN(C)c1ccc(/C=C/c2cc3ccccc3c[n+]2C)cc1 | / | -41.0% | / | / | -24.6%
COc1cc(C=NNc2ccccc2)ccc1OC(=O)c1ccccc1 | / | -7.5% | / | 64.7% | i
CC(CCc1ccccc1)NC(=O)Cn1c(=O)nc(-c2ccccc2F)c2cc(Cl)ccc21 (stereo not given) | ? | -22.9% | / | -1.8% | -3.7%
Cc1cc(C)nc(S[C@@H]2C[C@@H](C(=O)N3CCCN(C)CC3)N(Cc3cc(F)ccc3F)C2)n1 | / | -5.6% | / | -3.8% | -12.5%
CC[C@H](NC(=O)CC[C@H]1O[C@@H](n2cnc3c(NC(=O)c4ccccc4)ncnc32)[C@H](O)[C@@H]1O)c1ccccc1 | / | 3.8% | / | -14.5% | 42.6%
COc1cccc(C(=O)C2CCCN(C/C=C/c3ccccc3OC)C2)c1 (stereo not given) | -21.4%[46.1 µM] | -18.0% | ? | -5.4% | -26.0%
N=c1c(C(=O)NCC2CCCO2)cc2c(=O)n3ccccc3nc2n1Cc1ccccc1Cl (stereo not given) | ? | -5.5% | 11.2µM* | -23.2% | i
CCn1nc(C(=O)NCC(c2cccs2)N2CCOCC2)c2ccccc2c1=O (stereo not given) | ? | -19.9% | -9.4% | 0.0% | -10.7%
COc1cccc(C(=O)N2CCc3cc(OC)c(OC)cc3C2COc2ccc3c(C)cc(=O)oc3c2)c1 (stereo not given) | -27.3%[46.1 µM] | -12.8% | ? | 0.0% | -23.3%
CN(c1ccccc1)S(=O)(=O)c1cccc(NC(=O)CCNC(=O)c2ccc(Cl)cc2)c1 | ? | ? | -31.0% | 31.6µM* | -18.2%
COC(=O)c1cccc(NC(=O)CSc2nc3cccnc3n2C)c1 | -27.3% | ? | ? | 15.8µM* | -22.9%
CCOC(=O)c1c(-c2ccc(F)cc2)csc1NC(=O)CCN1CCOCC1 | -24.6% | -15.3% | 9.5% | -12.6% | -9.4%
CC(C)c1c(C(=O)N(C)CC2CCCN(C)C2)cnn1-c1nccc(-c2cccs2)n1 (stereo not given) | / | -16.0% | / | 9.5% | -20.3%
FC(F)Sc1ccc(NC(=S)NC(c2ccccc2)c2ccccc2)cc1 | ? | / | 18.3µM* | ? | /
COc1ccc(NC(=O)CSc2ccc3nnc(CCNC(=O)c4ccccc4)n3n2)cc1OC | 7.8% | -7.0% | 22.3% | -10.1% | i
CO[C@@]12[C@@H]3N[C@@H]3CN1C1=C(C(=O)C(N)=C(C)C1=O)[C@@H]2COC(N)=O | ? | 2.51µM* | ? | -4.3% | 5.62µM*
Cc1ccc(-c2csc(N3CCC(C(N)=O)CC3)n2)cc1 | / | / | / | 44.1% | /
Cc1cccc(COC[C@H](Cc2ccccc2)N2CCN(C(=O)c3ccc(Cl)c(Cl)c3)CCC2=O)c1 | / | -10.8% | / | 0.0% | -15.8%
CCOP(=O)(OCC)c1ccc2c(c1)C(=O)c1ccccc1CC2 | / | / | / | 10.7% | /
COc1cccc(CN(C)C(=O)c2ccc(OCC(=O)Nc3cccc(C(F)(F)F)c3)c(OC)c2)c1 | 8.91µM* | ? | ? | ? | ?
SMILES | Lassa entry inh | Vaccinia Venus | MARV entry inh | FMDV antiviral | Vaccinia mCherry
COc1ccccc1-c1cc(C(F)(F)F)nc(S(=O)(=O)CCCC(=O)Nc2cccnc2Cl)n1 | ? | ? | ? | 14.1µM* | ?
COc1ccc(/C=C/CN2CCCC(C(=O)c3ccc(OC)c(F)c3)C2)cc1 (stereo not given) | / | -4.4% | 10µM* | ? | -20.4%
COc1ccc(CN2CCN(C(C)=O)CC2)cc1OC1CCN(C(=O)c2ccc3ccccc3n2)CC1 | / | 5.8% | / | 11.9% | -4.4%
COc1cc(=O)n2c(c1C(=O)NCc1ccco1)CCN(Cc1cccc(Cl)c1)CC2 | / | -4.2% | / | -14.6% | -10.8%
COc1ccc(F)cc1C(=O)C1CCCN(Cc2cnc(C)s2)C1 (stereo not given) | / | / | / | -17.9% | /
COc1cccc(OCCSc2nnc3sc4ccccc4n23)c1 | ? | -5.7% | -0.7% | -8.6% | /
O=C(CSc1ccc(Cl)cc1)NC(=O)c1ccccc1 | / | / | / | -0.6% | /
Cc1occc1C(=O)Nc1cccc(-c2nc(CNC(=O)c3ccc4ccccc4n3)c(C)o2)c1 | / | -21.1% | / | -8.1% | -3.2%
CC(=O)c1ccc(OCc2cc(C(=O)N3CCN(C4CCCC4)C(=O)C3)no2)cc1 | 3.16µM* | -20.5% | 2.7% | 31.7% | -5.0%
CC(=O)/C(N=Nc1cc2c(c([N+](=O)[O-])c1C)C(C)(C)CC2(C)C)=C(\C)O | -3.3% | -14.4% | 5.7% | 25.1µM* | -13.5%
CCCCc1c(-c2ccccc2OC)ncn1Cc1cccc(-c2ccccc2)c1 | / | ? | / | ? | -21.4%
CC(C)(C)C(=O)N1CCc2cc(-c3csc(N)n3)ccc21 | 2µM* | -28.3% | ? | -48.5% | ?
O=C1[C@H]2[C@H]3[C@H](O)[C@H](O)C/C(=N\OC[C@@H](O)COCc4ccco4)[C@H]3CC[C@H]2C(=O)N1C[C@@H]1CCCO1 | / | / | -0.9%[14.2 µM] | / | /
O=C(Nc1ccc(F)cc1)N(Cc1ccco1)Cc1cc2cc3c(cc2[nH]c1=O)OCO3 | -4.7% | ? | 17.8µM* | ? | /
CNC(=O)[C@H](Cc1c[nH]c2ccccc12)NC(=O)[C@@H](CC(=O)NO)CC(C)C | / | -4.2%[60.7 µM] | / | -6.7% | -14.6%[60.7 µM]
COc1ccccc1NS(=O)(=O)c1cc(C(=O)N2CC(C)CC(C)C2)ccc1C (stereo not given) | 17.9% | / | 8.2µM* | -9.4% | /
Cc1cc(C(=O)NCc2nc(-c3ccccc3NC(=O)C3CCCO3)oc2C)nc(C)n1 (stereo not given) | / | -21.3% | / | -3.3% | -16.9%
COc1cccc(NC(=O)COc2ccccc2C(=O)Nc2ccccc2)c1 | / | -18.7% | / | / | -1.9%
COc1cc(CNCc2ccncc2)cc(Br)c1OCc1ccccc1F | ? | / | ? | 31.6µM* | /
Cc1ccc2cc(/C=N/NC(=O)[C@H]3C[C@@H]3c3ccccc3)c(Cl)nc2c1 | 0.0651µM* | / | 4.0% | -18.6% | /
COc1cc(Nc2nccc(Nc3ccc4c(C)[nH]nc4c3)n2)cc(OC)c1OC | 25µM* | / | / | / | /
COc1ccc(CCNC(=O)C2CCCN(Cc3nc(-c4ccccc4C)oc3C)C2)cc1OC (stereo not given) | -26.3% | / | ? | ? | /
CC(=O)OC[C@H]1O[C@H](C#Cc2ccc(C)cc2C)C=C[C@@H]1OC(C)=O | / | / | -2.3%[14.2 µM] | / | /
C[C@@H]1[C@H](c2ccccc2)OCCS(=O)(=O)N1Cc1ccc(F)cc1 | / | -21.8% | / | / | i
Cc1nnnn1CC(=O)Nc1cccc([N+](=O)[O-])c1 | 24.1% | -9.3% | 13.9%[46.1 µM] | -9.0% | i
COc1ccc(NC(=O)c2c(-c3ccccc3Cl)noc2C)c(OC)c1 | ? | -6.5% | 14.6µM* | -0.6% | i
COc1ccc(N(C)S(=O)(=O)c2cccc(C(=O)OCC(=O)c3c(N)n(C)c(=O)n(C)c3=O)c2)cc1 | ? | -17.0% | ? | 22.4µM* | -12.3%
CCCN(CCC)S(=O)(=O)c1ccc2c(c1)N(CC(=O)NC(C)c1ccccc1)C(=O)CS2 (stereo not given) | -24.7%[46.1 µM] | -18.6% | / | -8.1% | -21.9%
CCc1nnc(NC(=O)CN2CCC(O)(c3ccccc3OC)CC2)s1 | 16.0% | -7.6% | 0.7% | / | i
